From PubChem
The list is not random: actives were taken first. Their share in the collection is about 2.9%.
B2AR arrestin: beta2AR (human) beta-arrestin recruitment activity; 0.02% of 330,000 active; Potency, µM (doses to about 46.1 µM), without a hit: at the top dose activation, hits mostly activators; beta-arrestin recruitment to beta2AR, cell-based reporter; P07550;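 further: potency means the concentration at half of the fitted maximal effect; 0% = DMSO controls and full agonism = EC100 isoproterenol or metaproterenol; nearly all actives have a fitted effect of over 65% in size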
Integrin act MD: integrin-mediated muscular dystrophy alleviation activation; alpha7betagal myoblasts, beta-gal FDG fluorescence, 48 h; 0.064% of 350,000 active; Potency, µM (top dose mostly 38.3 µM), without a hit: at the top dose activation, usual class: activators; AID 624291;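 further: potency means the concentration at half of the fitted maximal effect; 100% = response of the positive control SU9516; nearly all actives have a fitted effect of over 60% in size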
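Alpha7betagal+/- myoblasts (passage 13) were plated 16-24 hr, then exposed to compounds (1:260 dilution of DMSO stock) for 48 hours at 37C. After MPER lysis, β-galactosidase reporter activity was read as FDG fluorescence (ex 480/em 540) after 30 minutes.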
IDH1 R132H inh: blocks human mutant IDH1 R132H enzyme; O75874; IDH1-R132H enzyme, NADPH consumption, diaphorase/resazurin fluorescence; Potency, µM (highest dose often 76.6 µM), inactives show at the highest dose activity change, negative = inhibition, hits mostly inhibitors; 0.093% of 390,000 active; AID 602179; further: potency means the concentration at half of the fitted maximal effect; on the % scale 0 is the no-effect control and ±100 the full control effect; nearly all actives have a fitted effect of over 65% in size
Target sequence (O75874 whole entry R132H, stated change not applied): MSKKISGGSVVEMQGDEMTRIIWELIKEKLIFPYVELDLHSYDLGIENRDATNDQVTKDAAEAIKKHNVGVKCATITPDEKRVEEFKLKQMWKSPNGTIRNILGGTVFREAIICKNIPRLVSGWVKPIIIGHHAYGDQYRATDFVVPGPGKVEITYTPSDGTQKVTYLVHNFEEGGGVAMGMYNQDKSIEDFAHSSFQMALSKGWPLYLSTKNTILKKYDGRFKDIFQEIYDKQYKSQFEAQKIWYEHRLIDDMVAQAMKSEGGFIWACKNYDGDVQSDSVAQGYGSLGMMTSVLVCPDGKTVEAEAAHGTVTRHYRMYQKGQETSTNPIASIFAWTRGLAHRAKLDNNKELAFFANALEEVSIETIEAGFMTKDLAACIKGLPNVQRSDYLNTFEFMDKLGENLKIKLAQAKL
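IDH1-R132H (0.5 ug/mL) preincubated 30 min with compound, then NADPH (0.016 mM) and alpha-KG (2 mM) added; 80 min at RT, pH 7.5. Remaining NADPH coupled via diaphorase/resazurin to fluorescence (540/590 nm); concentration-response curves normalized to no-enzyme control.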
DRD3 antagonist: antagonists of human D3 dopamine receptor; D3R cells, DiscoveRx beta-arrestin luminescence, antagonist mode; hits give low values; max response, negative = inhibition, %; P35462; 2.5% of 360,000 active; in the data active means max response below about -50%; inconclusive means no clear call, values can overlap the other calls; further: on the % scale 0 is the no-effect control and ±100 the full control effect
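Cells plated overnight at 1500 cells/well, then exposed to library compounds with dopamine controls for 90 minutes at 37 degrees C. DiscoveRx reagent added for 30–60 minutes at room temperature; luminescence read, quantitative HTS format.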
DRD3 agonist: agonists of human D3 dopamine receptor; P35462; D3R DiscoveRx beta-arrestin cells, luminescence, 90 min; max activation, %; 0.58% of 410,000 active; AID 652048; in the data active means max activation above about 30%; further: 0% is about no effect
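Agonist-mode cell screen: cells plated at 1500/well and incubated overnight at 37 °C, then exposed to library compounds for 90 min at 37 °C. Detection reagent was added for 30–60 min at room temperature, and luminescence was read.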
Resorufin autofl: counter-screen for mutant IDH1 inhibitors: fluorescence interference. shares compounds with IDH1 R132H inh. Resorufin detection reagent fluorescence interference, cell-free. inhibition of signal, % at 51.2 µM. 750 tested, under 10 active. AID 623980;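 further: 0% = wells with normal resorufin and full inhibition = wells lacking resorufin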
IDH1 WT: inhibits human wild-type IDH1, mutant selectivity check. AID 623995. shares compounds with IDH1 R132H inh. 9% of 750 active. Potency, µM (top dose mostly 115 µM), for the others: top-dose activity change, negative = inhibition, most hits filed as inhibitors. WT IDH1 enzyme, NADPH diaphorase/resazurin fluorescence;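 further: potency means the concentration at half of the fitted maximal effect; 0% = full WT IDH1 enzyme control and full inhibition = no enzyme wells; nearly all actives have a fitted effect of over 55% in size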
Target sequence (O75874 whole entry, looked up): as the sequence (O75874 whole entry R132H, stated change not applied) above, with H132R counted along it
mIDH1 confirm: confirmation of human mutant IDH1 inhibitors | shares compounds with IDH1 R132H inh | IDH1 R132H enzyme, NADPH diaphorase/resazurin fluorescence | Potency, µM (titrated, usually from 76.6 µM), for the others: at the highest dose activity change, negative = inhibition, actives largely listed as inhibitors | 83% of 750 active | AID 624002; further: potency means the concentration at half of the fitted maximal effect; nearly all actives have a fitted effect of over 50% in size
The depositor's hits bear a star; i = inactive; ? = inconclusive; . = not tested or not shown. Unless noted, the call rests on the fitted dose curve; in most records, active means well fitted curve in the direction sought with a large enough effect; inconclusive means small, poorly fitted or top-dose-only effect, or another doubt; inactive means no such curve, though single readings can be large; an effect the other way counts as inactive or inconclusive.

SMILES	B2AR arrestin	Integrin act MD	IDH1 R132H inh	DRD3 antagonist	DRD3 agonist	Resorufin autofl	IDH1 WT	mIDH1 confirm
COc1ccc(-c2sc(Nc3ccc(F)c(F)c3F)nc2CCC(=O)NN)cc1	0.1%	-6.2%	29.3µM*	-7.6	9.2	-9.4	-21.1%	28.2µM*
COc1cc(C(=O)Nc2cc3c(cc2C)n(C)c(=O)c(=O)n3C)cc(OC)c1OC	.	.	1.9%	.	-11.2	.	.	.
COc1ccc(-n2cc(-c3ccccc3)c3c(NC4CCCC4)ncnc32)cc1	.	.	31.6µM*	.	2.2	0.1	-13.9%	14.1µM*
Cc1ccccc1NS(=O)(=O)c1ccc2[nH]cc(C(=O)NCCc3ccccc3)c(=O)c2c1	-0.2%	.	-10.2%	.	-4.8	.	.	.
CC(c1ccccc1)n1c(-c2cccs2)nc2c(c(=O)c3ccccc3n2C)c1=O (configuration not stated)	-0.6%	-18.6%	31.6µM*	2.5	11.3	2.5	20.1%	7.94µM*
COc1ccc(-n2sc3c(c2=S)-c2cc(OC)ccc2NC3(C)C)cc1	0.2%	-38.9%	1.1%	-11.4	3.6	.	.	.
NNC(=O)CSc1c(-c2ccccc2)c2cc(Cl)ccc2[nH]c1=O	0.4%	-6.9%	?	32.6	0.2	-14.2	-18.7%	-24.9%
CC(=O)N1CCc2c(sc3c2c(=O)n(CCc2ccccc2)c(=O)n3Cc2ccccc2C)C1	.	.	12.6µM*	.	-9.6	-11.3	0.8%	11.2µM*
CCc1ccc(NC(=O)CN2C(=O)C3CCCN3c3ccc(S(=O)(=O)N(CC)CC)cc32)cc1 (configuration not stated)	.	.	44.7µM*	.	-2.0	-5.4	-3.6%	28.2µM*
O=C(COCCOCCOCC(=O)Nc1c(I)cc(I)c(C(=O)O)c1I)Nc1c(I)cc(I)c(C(=O)O)c1I	.	.	.	.	-18.3	.	.	.
COc1ccc(C(C(=O)Nc2ccc(C(C)C)cc2)N(Cc2ccco2)C(=O)CC2NC(=O)NC2=O)cc1 (configuration not stated)	-0.6%	-3.0%	?	2.6	0.5	-10.2	-6.0%	31.6µM*
CCC1Oc2ccccc2N(CC(=O)NC2CCCCC2)C1=O (configuration not stated)	0.2%	-49.0%	7.5%	-15.5	-10.5	.	.	.
O=S(=O)(c1ccc(OCC(O)CN2CCN(c3ccc(F)cc3)CC2)cc1)N1CCOCC1 (configuration not stated)	0.1%	-15.2%	3.1%	-24.5	-17.8	.	.	.
CC(=O)c1ccc(NS(=O)(=O)c2cccc(S(=O)(=O)c3ccc(Cl)cc3)c2)cc1	.	.	?	.	-19.4	7.2	-0.8%	44.7µM*
COc1c2ccoc2c(OC[C@@H](O)C(C)(C)O)c2oc(=O)ccc12	-0.1%	18.3%	0.0%	-1.6	5.0	.	.	.
O=C(NCc1ccco1)C(c1ccccc1)N(C(=O)Cc1cccs1)c1ccccc1F (configuration not stated)	0.1%	2.8%	20.7µM*	1.8	-10.5	-4.3	-1.4%	14.1µM*
CC(C)c1nc(N2CCN(C(=O)c3ccco3)CC2)c(C#N)c2c1COC(C)(C)C2	-1.0%	-14.5%	20.7µM*	45.9	11.6	-9.3	-9.9%	20µM*
CC(=O)N1CCc2c(sc3c2c(=O)n(-c2ccc(C)cc2)c(=O)n3Cc2c(F)cccc2Cl)C1	.	.	?	.	-12.6	3.1	35.5µM*	22.4µM*
Cc1onc(-c2c(Cl)cccc2Cl)c1C(=O)N1CCCc2ccccc21	0.0%	22.0%	4.5%	-16.8	21.4	.	.	.
CCn1cc(C(=O)NCc2ccccc2OC)c(=O)c2cc(S(=O)(=O)N3CCCCC3)ccc21	.	.	15.5%	.	-16.7	.	.	.
CC(=O)C1=C(c2cccc([N+](=O)[O-])c2)N(C(C)=O)n2c(C)nnc2S1	0.0%	-9.2%	20.7µM*	?	-10.9	-8.8	i	3.16µM*
CCOC(=O)c1c(NC(=O)/C=C/c2ccc(Cl)cc2)sc2c1CCC(C)C2 (configuration not stated)	.	.	0.0%	.	1.8	.	.	.
Cc1cccc(-n2nnc(-c3nc(-c4cccs4)no3)c2N)c1C	.	.	0.0%	.	4.2	.	.	.
C=C1[C@H](CO)[C@@H](O)C[C@@H]1n1cnc2c(=O)[nH]c(N)nc21	.	.	.	.	-10.7	.	.	.
COc1ccc(C(CC(=O)Nc2ccc(F)c(Cl)c2)N2Cc3ccccc3C2=O)cc1OC (configuration not stated)	.	.	-11.5%	.	-15.9	.	.	.
SMILES	B2AR arrestin	Integrin act MD	IDH1 R132H inh	DRD3 antagonist	DRD3 agonist	Resorufin autofl	IDH1 WT	mIDH1 confirm
CC(=O)c1cccc(NC(=O)CCn2nc(C)c(S(=O)(=O)N3CCCCC3)c2C)c1	.	.	-10.8%	.	-8.1	.	.	.
COc1cc(SC#N)ccc1N=Cc1c(C)[nH]n(-c2ccc(Cl)cc2)c1=O	0.1%	-9.3%	?	-23.9	2.2	-0.7	0.9%	44.7µM*
CC(C)=CCc1c2c(c3occ(-c4ccc(O)c(O)c4)c(=O)c3c1O)C=CC(C)(C)O2	.	-56.2%	52.1µM*	2.1	-9.3	0.4	-12.3%	44.7µM*
COc1ccc(-c2cc(-c3nnc(COC(=O)c4ccc(O)cc4)o3)c3ccccc3n2)cc1OC	-0.8%	-8.3%	?	100.2	22.3	1.2	5.6%	?
COc1ccc(N(CC(=O)NCc2ccc3c(c2)OCO3)S(=O)(=O)c2ccc(O)c(C(=O)O)c2)cc1	.	-16.5%	-4.8%	13.6	-6.8	.	.	.
CCC[C@@H]1C[C@@]1(CCC)[C@@H](NP(=O)(c1ccccc1)c1ccccc1)c1ccc(C(=O)OC)cc1	-1.8%	-2.9%	?	7.8	-6.7	-3.1	-4.2%	22.4µM*
CCOC(=O)c1cc(-c2ccc(/C=C3/C(=O)N(c4ccc(C(=O)O)cc4)N=C3C)o2)ccc1Cl	4.9%	-72.0%	?	7.0	1.9	4.1	5.01µM*	1.26µM*
CSC1=C(C#N)C(c2ccccc2C)C(C#N)=C(N)N1 (configuration not stated)	-1.0%	-18.6%	?	-21.2	2.7	5.8	116.0%	44.7µM*
O=C1c2[nH]nc(-c3ccc(F)cc3)c2C(c2ccccc2F)N1c1ccccc1 (configuration not stated)	.	.	?	.	5.3	0.9	1.5%	?
CC(C)c1nc(N2CCN(C(=O)c3ccccc3)CC2)c(C#N)c2c1COC(C)(C)C2	-0.4%	-14.4%	?	-28.4	0.0	2.3	-10.3%	22.4µM*
Cc1nn(-c2ccccc2)c2[nH]c(=O)c(CNc3ccc4c(c3)OCCO4)cc12	-0.2%	15.6%	7.4%	-25.1	-0.4	.	.	.
NC(=O)CN1C(=O)/C(=c2\sc3nc(=O)c(Cc4ccccc4)nn3c2=O)c2ccccc21	-0.4%	-14.3%	?	-25.0	-4.0	2.3	39.7%	-6.1%
COc1cc(SC)ccc1C(=O)OCC(=O)NC1CCCC1	-1.1%	-5.3%	6.9%	-3.6	-2.7	.	.	.
